The record followed here is publication PMC7862700, “An all-to-all approach to the identification of sequence-specific readers for epigenetic DNA modifications on cytosine”.

Holding throughout (experiment): DAPPL (digital affinity profiling via proximity ligation, sequencing); 10 mM Tris-HCl pH 7.5, 50 mM NaCl, 1 mM DTT, 4% glycerol, room temperature, 30 min; GST-TFs on glutathione beads, 16-mer random dsDNA library, 0.1% formaldehyde crosslink after washing; high values mean tight binding
Common to all, as to conditions: protein: recombinant; tags: N-terminal GST; dsDNA, one strand shown

One assay addresses T1, FLI1 (Homo sapiens, UniProt Q01543 1-452).
T1 sequence: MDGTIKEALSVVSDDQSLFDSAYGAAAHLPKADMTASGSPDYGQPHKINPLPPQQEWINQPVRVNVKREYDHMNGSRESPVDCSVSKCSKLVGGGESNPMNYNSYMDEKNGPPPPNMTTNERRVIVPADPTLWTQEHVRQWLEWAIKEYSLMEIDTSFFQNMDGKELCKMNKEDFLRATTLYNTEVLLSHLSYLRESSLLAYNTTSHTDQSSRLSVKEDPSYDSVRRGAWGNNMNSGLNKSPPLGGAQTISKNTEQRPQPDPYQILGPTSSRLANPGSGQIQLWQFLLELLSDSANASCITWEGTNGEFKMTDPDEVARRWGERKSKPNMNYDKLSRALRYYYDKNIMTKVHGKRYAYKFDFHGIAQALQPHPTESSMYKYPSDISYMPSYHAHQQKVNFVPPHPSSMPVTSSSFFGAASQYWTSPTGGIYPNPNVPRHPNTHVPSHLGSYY
The method, boiled down:
(§1)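 Beads coated with glutathione captured GST-fused human transcription factors that had been expressed in yeast, and the factors were then given DNA barcodes and pooled with a tag-only sample. The pools were incubated with 200 nmole of a random double-stranded 16-mer DNA library in Tris/NaCl/DTT/glycerol buffer for 30 min at room temperature, washed, crosslinked with 0.1% formaldehyde and proximity-ligated with BsaI/T4 ligase at 37 °C for 1 h. PCR amplification and Illumina NextSeq500 sequencing came last. Binding signal is each hexamer's read frequency for a factor divided by its frequency for the tag-only sample.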

Another assay has as its target T2, ELK1 (Homo sapiens, UniProt P19419 1-428).
T2 sequence: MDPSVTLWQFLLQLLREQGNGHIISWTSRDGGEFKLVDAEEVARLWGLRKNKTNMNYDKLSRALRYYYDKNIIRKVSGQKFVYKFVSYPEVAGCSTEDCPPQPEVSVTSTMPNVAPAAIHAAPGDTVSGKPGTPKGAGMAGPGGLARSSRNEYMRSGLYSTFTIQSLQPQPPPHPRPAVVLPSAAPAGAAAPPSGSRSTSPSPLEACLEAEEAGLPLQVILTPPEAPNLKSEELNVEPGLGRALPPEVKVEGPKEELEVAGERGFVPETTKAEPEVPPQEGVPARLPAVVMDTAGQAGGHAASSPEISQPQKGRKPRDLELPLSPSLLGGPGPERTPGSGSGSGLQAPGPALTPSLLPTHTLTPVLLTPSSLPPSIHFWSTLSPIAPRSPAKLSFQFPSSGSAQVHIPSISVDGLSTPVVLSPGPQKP
The method, boiled down:
as §1

A further assay has as its target T3, GABPA (Homo sapiens, UniProt Q06546 1-454).
T3 sequence: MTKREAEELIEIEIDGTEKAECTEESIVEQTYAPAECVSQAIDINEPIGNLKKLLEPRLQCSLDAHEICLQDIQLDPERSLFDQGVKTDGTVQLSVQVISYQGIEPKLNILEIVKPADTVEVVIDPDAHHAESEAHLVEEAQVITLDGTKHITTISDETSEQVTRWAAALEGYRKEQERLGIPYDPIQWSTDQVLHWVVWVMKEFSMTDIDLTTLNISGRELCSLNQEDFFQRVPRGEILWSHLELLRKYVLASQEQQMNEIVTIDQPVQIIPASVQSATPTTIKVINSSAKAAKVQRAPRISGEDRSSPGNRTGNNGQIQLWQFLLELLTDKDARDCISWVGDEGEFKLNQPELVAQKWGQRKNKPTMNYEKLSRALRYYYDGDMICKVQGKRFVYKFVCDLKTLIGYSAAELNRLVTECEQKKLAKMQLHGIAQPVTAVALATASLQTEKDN
The essentials: as §1

In the next assay the target is T4, ERG (Homo sapiens, UniProt P11308 1-479).
T4 sequence: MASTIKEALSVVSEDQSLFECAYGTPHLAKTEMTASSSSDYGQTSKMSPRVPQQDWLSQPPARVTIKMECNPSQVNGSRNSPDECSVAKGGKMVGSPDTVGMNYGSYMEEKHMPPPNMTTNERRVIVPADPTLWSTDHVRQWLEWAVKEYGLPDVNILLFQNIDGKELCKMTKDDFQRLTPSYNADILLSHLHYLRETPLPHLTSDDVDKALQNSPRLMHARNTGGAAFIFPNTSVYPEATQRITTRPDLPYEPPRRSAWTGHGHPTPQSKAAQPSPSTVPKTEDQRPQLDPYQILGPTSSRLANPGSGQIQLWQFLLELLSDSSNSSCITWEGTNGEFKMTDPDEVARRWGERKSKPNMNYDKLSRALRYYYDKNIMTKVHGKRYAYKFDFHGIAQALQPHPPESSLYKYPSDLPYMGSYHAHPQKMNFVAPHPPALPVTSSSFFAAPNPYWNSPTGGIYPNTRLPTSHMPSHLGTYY
The essentials:
as §1

The target in another assay is ELF1 (Homo sapiens, UniProt P32519 1-619). The essentials:
as §1

Another assay concerns the target T5, EHF (Homo sapiens, UniProt Q9NZC4 1-300).
T5 sequence: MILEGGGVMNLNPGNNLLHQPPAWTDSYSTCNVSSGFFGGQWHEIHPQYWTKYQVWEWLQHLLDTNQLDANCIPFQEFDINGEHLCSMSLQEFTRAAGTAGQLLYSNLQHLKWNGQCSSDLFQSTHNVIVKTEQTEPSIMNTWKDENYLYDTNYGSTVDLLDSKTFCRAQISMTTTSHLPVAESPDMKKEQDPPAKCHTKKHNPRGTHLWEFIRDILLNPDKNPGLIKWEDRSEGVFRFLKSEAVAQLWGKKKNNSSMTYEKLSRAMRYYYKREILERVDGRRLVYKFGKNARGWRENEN
The essentials: as §1

In the next assay the target is SPI1 (Homo sapiens, UniProt P17947 1-270). The essentials: as §1
A further assay has as its target T6, ELK3 (Homo sapiens, UniProt P41970 1-407).
T6 sequence: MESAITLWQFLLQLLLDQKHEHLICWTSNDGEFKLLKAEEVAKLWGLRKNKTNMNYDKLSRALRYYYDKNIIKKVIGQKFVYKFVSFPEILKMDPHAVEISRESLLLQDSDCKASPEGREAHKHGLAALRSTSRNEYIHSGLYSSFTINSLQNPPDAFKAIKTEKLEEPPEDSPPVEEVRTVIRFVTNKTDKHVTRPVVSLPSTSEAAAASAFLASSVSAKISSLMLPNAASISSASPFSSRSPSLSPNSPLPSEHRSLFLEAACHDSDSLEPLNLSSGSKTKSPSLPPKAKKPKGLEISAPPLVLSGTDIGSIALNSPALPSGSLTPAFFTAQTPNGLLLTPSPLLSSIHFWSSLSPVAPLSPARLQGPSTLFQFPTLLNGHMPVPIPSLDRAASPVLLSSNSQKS
The method, boiled down: as §1

Another assay has as its target T7, FEV (Homo sapiens, UniProt Q99581 1-238).
T7 sequence: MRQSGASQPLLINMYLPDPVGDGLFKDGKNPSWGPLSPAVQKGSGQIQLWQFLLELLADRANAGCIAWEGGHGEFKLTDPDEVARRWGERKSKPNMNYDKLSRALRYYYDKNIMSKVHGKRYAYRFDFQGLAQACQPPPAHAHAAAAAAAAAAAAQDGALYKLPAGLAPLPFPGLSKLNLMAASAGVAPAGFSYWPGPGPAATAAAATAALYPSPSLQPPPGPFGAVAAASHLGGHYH
The essentials:
as §1

The next assay deals with ETV5 (Homo sapiens, UniProt P41161 1-510). The method, boiled down: as §1
Chain of ETV5 (P41161 whole entry): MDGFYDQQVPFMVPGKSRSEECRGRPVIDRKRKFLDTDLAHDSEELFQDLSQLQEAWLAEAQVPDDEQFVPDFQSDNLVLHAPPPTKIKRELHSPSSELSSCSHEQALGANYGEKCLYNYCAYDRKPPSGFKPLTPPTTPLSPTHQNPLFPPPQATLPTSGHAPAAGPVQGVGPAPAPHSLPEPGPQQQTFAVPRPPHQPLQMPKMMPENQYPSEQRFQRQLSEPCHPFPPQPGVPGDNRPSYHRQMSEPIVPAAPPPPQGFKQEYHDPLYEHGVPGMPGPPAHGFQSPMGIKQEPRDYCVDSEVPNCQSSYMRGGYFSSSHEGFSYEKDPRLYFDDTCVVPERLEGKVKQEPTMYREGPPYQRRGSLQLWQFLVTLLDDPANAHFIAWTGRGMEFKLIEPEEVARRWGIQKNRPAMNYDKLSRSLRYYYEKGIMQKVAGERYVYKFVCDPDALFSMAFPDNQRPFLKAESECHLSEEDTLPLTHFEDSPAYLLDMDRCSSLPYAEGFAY
Another assay addresses T8, SPIC (Homo sapiens, UniProt Q8N5J4 1-248).
T8 sequence: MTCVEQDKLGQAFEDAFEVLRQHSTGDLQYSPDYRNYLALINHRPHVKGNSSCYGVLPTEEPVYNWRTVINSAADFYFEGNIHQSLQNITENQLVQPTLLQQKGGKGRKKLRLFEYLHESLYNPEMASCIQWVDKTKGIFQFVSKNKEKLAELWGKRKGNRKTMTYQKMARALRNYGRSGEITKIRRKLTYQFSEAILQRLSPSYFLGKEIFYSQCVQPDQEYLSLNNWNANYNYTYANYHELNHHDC
The essentials:
as §1

In the next assay the target is ELF4 (Homo sapiens, UniProt Q99607 1-663). The essentials: as §1
Chain of ELF4 (Q99607 whole entry): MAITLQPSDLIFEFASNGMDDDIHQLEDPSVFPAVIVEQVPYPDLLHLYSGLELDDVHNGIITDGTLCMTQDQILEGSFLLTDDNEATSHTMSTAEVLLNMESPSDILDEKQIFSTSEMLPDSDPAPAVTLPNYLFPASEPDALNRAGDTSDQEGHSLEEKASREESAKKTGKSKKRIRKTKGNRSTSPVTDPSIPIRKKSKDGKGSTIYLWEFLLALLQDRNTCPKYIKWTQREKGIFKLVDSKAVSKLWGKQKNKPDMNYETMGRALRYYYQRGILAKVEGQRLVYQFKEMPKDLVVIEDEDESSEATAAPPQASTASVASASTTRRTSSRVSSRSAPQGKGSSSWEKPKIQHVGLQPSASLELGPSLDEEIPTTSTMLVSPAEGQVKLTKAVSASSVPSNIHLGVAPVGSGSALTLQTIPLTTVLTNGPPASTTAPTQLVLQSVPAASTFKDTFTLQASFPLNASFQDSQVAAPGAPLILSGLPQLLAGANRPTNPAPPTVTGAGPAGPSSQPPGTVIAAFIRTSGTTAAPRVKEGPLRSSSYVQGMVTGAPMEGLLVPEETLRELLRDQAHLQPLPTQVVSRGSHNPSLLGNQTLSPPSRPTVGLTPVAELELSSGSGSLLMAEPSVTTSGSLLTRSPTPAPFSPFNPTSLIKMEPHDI
For another assay, the target named is T9, ELK4 (Homo sapiens, UniProt P28324-2 1-405).
T9 sequence: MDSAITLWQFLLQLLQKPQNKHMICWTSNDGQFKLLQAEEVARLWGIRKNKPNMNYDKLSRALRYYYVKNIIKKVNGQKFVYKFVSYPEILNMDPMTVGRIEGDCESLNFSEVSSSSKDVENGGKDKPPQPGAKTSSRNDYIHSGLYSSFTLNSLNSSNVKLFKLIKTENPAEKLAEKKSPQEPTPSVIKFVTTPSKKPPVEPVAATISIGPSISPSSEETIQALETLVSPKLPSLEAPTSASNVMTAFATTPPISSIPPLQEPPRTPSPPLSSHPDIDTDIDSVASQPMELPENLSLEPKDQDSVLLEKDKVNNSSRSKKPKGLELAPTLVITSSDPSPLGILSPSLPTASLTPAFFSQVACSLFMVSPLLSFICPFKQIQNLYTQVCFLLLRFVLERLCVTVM
The method, boiled down:
as §1

In a further assay the target is T10, ETV2 (Homo sapiens, UniProt O00321 1-342).
T10 sequence: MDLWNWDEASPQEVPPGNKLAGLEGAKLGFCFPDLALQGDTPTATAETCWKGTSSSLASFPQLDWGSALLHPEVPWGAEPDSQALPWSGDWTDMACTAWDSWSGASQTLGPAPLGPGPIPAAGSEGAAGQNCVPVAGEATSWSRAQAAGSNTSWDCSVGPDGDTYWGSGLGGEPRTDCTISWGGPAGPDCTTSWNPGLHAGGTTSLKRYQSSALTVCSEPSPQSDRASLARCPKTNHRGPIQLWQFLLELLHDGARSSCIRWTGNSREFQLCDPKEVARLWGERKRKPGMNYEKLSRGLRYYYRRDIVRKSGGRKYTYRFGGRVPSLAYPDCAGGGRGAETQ
The essentials:
as §1

For the next assay, the target named is T11, ELF3 (Homo sapiens, UniProt P78545 1-371).
T11 sequence: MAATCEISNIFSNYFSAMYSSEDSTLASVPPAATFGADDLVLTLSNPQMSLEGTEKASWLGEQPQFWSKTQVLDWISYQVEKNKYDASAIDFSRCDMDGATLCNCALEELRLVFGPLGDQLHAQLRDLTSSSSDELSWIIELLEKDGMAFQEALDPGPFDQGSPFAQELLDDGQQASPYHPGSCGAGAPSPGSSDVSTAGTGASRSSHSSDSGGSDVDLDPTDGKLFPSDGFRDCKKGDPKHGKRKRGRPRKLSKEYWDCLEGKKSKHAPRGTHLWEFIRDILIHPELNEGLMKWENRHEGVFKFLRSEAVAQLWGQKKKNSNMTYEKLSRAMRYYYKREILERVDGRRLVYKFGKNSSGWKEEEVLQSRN
The essentials: as §1

For a further assay, the target named is ETV1 (Homo sapiens, UniProt P50549 1-477). The method, boiled down:
as §1

Chain of ETV1 (P50549 whole entry): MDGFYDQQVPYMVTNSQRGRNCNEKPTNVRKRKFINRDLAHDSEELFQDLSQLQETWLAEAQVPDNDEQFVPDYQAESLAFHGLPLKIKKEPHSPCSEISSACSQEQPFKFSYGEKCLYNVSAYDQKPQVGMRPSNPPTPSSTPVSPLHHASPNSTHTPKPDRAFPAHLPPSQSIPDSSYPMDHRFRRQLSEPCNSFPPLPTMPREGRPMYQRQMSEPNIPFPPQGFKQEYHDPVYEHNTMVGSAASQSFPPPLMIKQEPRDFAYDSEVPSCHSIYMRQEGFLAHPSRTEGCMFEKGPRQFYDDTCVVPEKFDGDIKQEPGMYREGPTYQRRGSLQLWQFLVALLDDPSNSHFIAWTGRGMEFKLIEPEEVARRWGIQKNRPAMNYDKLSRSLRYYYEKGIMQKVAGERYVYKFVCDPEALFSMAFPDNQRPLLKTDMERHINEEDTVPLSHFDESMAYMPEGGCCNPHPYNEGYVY
Chain of ELF1 (P32519 whole entry): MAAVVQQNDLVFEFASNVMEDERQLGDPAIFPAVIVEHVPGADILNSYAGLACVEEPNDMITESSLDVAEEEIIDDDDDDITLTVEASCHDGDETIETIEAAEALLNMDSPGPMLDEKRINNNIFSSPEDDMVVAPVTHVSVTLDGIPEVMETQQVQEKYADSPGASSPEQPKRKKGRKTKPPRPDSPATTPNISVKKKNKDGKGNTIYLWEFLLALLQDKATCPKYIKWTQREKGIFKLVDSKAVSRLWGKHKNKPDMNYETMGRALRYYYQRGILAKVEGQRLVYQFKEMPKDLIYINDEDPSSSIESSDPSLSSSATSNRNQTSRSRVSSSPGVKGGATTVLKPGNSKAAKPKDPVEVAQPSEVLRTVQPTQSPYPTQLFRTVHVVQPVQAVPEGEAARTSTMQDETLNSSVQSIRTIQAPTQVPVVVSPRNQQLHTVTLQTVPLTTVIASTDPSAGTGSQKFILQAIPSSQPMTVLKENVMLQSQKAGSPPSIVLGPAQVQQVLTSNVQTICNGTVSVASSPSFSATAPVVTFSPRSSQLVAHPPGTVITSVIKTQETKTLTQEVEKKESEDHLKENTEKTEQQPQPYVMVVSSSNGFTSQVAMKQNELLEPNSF

With GCCCCC, the binding signal is 1.06 fold enrichment (6-mer frequency, TF over GST control) with FLI1; 1.02 fold enrichment (6-mer frequency, TF over GST control) in the assay with ELK1; 1.15 fold enrichment (6-mer frequency, TF over GST control) with GABPA; 1.03 fold enrichment (6-mer frequency, TF over GST control) with ERG; 1.15 fold enrichment (6-mer frequency, TF over GST control) in the assay with ELF1; 1.13 fold enrichment (6-mer frequency, TF over GST control) with EHF. In addition, the binding signal with SPI1 is 1.12 fold enrichment (6-mer frequency, TF over GST control); with ELK3, 1.06 fold enrichment (6-mer frequency, TF over GST control); with FEV it was 1.13 fold enrichment (6-mer frequency, TF over GST control); with ETV5, 1.06 fold enrichment (6-mer frequency, TF over GST control); with SPIC, 1.26 fold enrichment (6-mer frequency, TF over GST control); with ELF4 it was 1.11 fold enrichment (6-mer frequency, TF over GST control). In addition, the binding signal in the assay with ELK4 was 1.18 fold enrichment (6-mer frequency, TF over GST control); in the assay with ETV2 it was 1.23 fold enrichment (6-mer frequency, TF over GST control); in the assay with ELF3, 1.2 fold enrichment (6-mer frequency, TF over GST control); with ETV1, 1.1 fold enrichment (6-mer frequency, TF over GST control).

Take GCAATG: the binding signal with FLI1 was 1.05 fold enrichment (6-mer frequency, TF over GST control); with ELK1, 1.08 fold enrichment (6-mer frequency, TF over GST control); with ELF1 it was 1.08 fold enrichment (6-mer frequency, TF over GST control); in the assay with EHF, 1.04 fold enrichment (6-mer frequency, TF over GST control); in the assay with ELK3, 1.03 fold enrichment (6-mer frequency, TF over GST control); in the assay with FEV, 1.08 fold enrichment (6-mer frequency, TF over GST control). For the same sequence, the binding signal with ETV5 was 1.09 fold enrichment (6-mer frequency, TF over GST control); in the assay with SPIC it was 1.08 fold enrichment (6-mer frequency, TF over GST control); in the assay with ELF4, 1.04 fold enrichment (6-mer frequency, TF over GST control); with ELK4, 1.13 fold enrichment (6-mer frequency, TF over GST control); with ETV2, 1.07 fold enrichment (6-mer frequency, TF over GST control); with ELF3, 1.17 fold enrichment (6-mer frequency, TF over GST control). For the same sequence, in the assay with ETV1, the binding signal was 1.06 fold enrichment (6-mer frequency, TF over GST control).
